# Screening results (PubChem)
# M1 ag parental – M1 agonist counterscreen hit in parental CHO-K1 cells | Fluo-8 calcium fluorescence; scaled to maximal ATP response, vehicle zero | activation, % at 3 µM | 360,000 compounds, 0.48% hits | AID 602248; in the data active = activation above about 15%;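 also: untransfected CHO-K1 host cells lacking M1 receptor as counterscreen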
# CHRM1 PAM – human CHRM1 positive allosteric modulation. P11229. CHO-K1 hM1, Fluo-8 calcium fluorescence, ACh EC20; 0% = ACh EC20, 100% = maximal ACh. activation, % at 3 µM. 360,000 compounds, 0.088% hits; in the data active = activation above about 19%, passing the limit was not always enough
# Target sequence (P11229 whole entry, looked up): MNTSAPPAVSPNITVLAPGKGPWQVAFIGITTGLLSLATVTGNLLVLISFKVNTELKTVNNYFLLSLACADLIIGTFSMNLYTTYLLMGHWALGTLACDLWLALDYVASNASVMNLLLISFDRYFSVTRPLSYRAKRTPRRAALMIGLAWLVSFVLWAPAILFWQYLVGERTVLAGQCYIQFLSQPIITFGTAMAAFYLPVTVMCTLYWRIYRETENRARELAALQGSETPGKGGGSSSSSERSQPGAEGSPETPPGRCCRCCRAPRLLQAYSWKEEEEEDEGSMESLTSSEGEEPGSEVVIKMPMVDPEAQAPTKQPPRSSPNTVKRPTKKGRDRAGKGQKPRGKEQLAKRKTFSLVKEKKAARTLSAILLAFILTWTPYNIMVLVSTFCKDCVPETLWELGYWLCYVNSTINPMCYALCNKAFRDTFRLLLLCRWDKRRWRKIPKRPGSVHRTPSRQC
# CHO-K1 Ca PAM – M1 PAM counterscreen hit in parental CHO-K1 cells | ATP EC20, Fluo-8 calcium fluorescence; 0% at ATP EC20, 100% at ATP max | activation, % at 3 µM | 360,000 compounds, 0.02% hits;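 active = activation above the run cutoff, the mean activation of all test compounds plus 3 SD, cut at about 40% in these data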;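 also: peak over basal fluorescence ratio in a 140 s read after ATP addition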
# M1 antag – blocks human M1 muscarinic receptor. P11229. CHO-K1 hM1, Fluo-8 calcium fluorescence, ACh EC80 antagonist. inhibition, % at 3 µM. 360,000 compounds, 1.3% hits. AID 588852;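 active = percent inhibition above its own plate's cutoff, namely the mean of that plate's compound wells plus 3 SD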;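 also: peak over basal fluorescence ratio during 140 s after agonist addition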
# CHRM1 agonist – human M1 muscarinic receptor agonism; P11229; CHO-K1 hM1, Fluo-8 calcium fluorescence, agonist mode; 0% DMSO, 100% acetylcholine EC100; activation, % at 3 µM; 360,000 compounds, 0.33% hits; AID 588814;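 active = activation above the run's mean compound activation plus 3 SD, cut at about 16% in these data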;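 also: peak over basal fluorescence ratio within a 140 s kinetic read after compound addition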
# CHO-K1 Ca antag – counter-screen for M1 antagonists: effect in parental CHO-K1 cells. AID 602250. ATP-induced calcium, Fluo-8 fluorescence. inhibition, % at 3 µM. 360,000 compounds, 0.6% hits;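 active = inhibition above a per-plate cutoff, the plate's mean sample inhibition plus 3 SD, cut at about 24% in these data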
# Hits are given with their value; – = inactive; · = no result shown. An excerpt weighted towards active compounds, which were near 2.3% of everything screened.
SMILES,M1 ag parental,CHRM1 PAM,CHO-K1 Ca PAM,M1 antag,CHRM1 agonist,CHO-K1 Ca antag
O=C(Nc1ccc(N2CCOCC2)cc1)c1ccc(Cl)c(S(=O)(=O)N2CCCC2)c1,–,–,–,–,–,–
COc1cc(/C=N/NS(=O)(=O)c2ccc(Br)cc2)ccc1O,–,–,–,–,–,–
O=C(CSc1ccc(Cl)cc1)NC1CCCC1,–,–,–,–,–,–
CCCCCCCCCC1(CC(=O)OCC)SCCN1C(N)=O (stereo unspecified),–,–,–,–,–,–
Cc1ccc(N2CC(C(=O)Nc3nc4ccc(S(C)(=O)=O)cc4s3)CC2=O)cc1 (stereo unspecified),–,–,–,–,–,–
Cc1cc(OCC(=O)Nc2ccc3oc(-c4ccncc4)nc3c2)ccc1Cl,–,–,–,–,–,–
CCOC(=O)C1CCCN(c2c(NCc3ccco3)c(=O)c2=O)C1 (stereo unspecified),–,–,–,–,27,–
CCCCOc1ccc(C(=O)N2CCCC2)cc1,–,–,–,–,–,–
CC1CCN(C(=O)N2c3ccccc3Sc3ccccc32)CC1,–,–,–,–,–,–
CCCNC(=O)c1cc(C2CCCCN2C(=O)c2cc(OC)c(C)c(OC)c2)on1 (stereo unspecified),–,–,–,–,–,24.6
Cc1ccccc1C(=O)OC1CCN(C)CC1,–,–,–,35.4,–,–
C#CCN1C(=O)S/C(=C/C=C/c2ccc(N(C)C)cc2)C1=O,–,–,–,47,36,–
CCN(c1ccccc1)S(=O)(=O)c1ccc(C(=O)NCC(c2ccccc2OC)N2CCCC2)cc1 (stereo unspecified),–,–,–,–,–,–
CCn1c(C)c(C(C)=O)c(N2CCN(c3ccccc3)CC2)nc1=S,–,–,–,–,–,–
Clc1ccc(OCCCN2CCCCC2)c(Br)c1,–,–,–,–,–,–
CC(C)c1ccc(NC(=O)c2cc(S(=O)(=O)N3CCCC3)c[nH]2)cc1,–,–,–,35.4,–,–
CC(C)c1c(C(=O)N/N=C/c2ccc(C(F)(F)F)cc2)nnn1-c1nonc1N,–,–,–,–,21,–
On1nnc2ccccc21,–,–,–,–,–,–
COc1ccccc1CNC(=O)COc1cc2c(c3oc(=O)cc(C)c13)CCC(C)(C)O2,–,–,–,34,–,–
O=C(Nc1nnc(SCc2c(Cl)cccc2Cl)s1)C1CC(=O)N(c2ccc3c(c2)OCCO3)C1 (stereo unspecified),–,–,–,33,–,–
C[n+]1c(/C=C/c2ccc(O)cc2)ccc2ccccc21,–,–,–,–,–,–
Cc1ccc(Cl)cc1N1CCN(C(=O)CSc2nnc3n2C(C)(C)Cc2ccccc2-3)CC1,–,–,–,50,–,–
OC(c1ccc(Cl)c(Cl)c1)c1ncc(-c2ccccc2Cl)[nH]1 (stereo unspecified),–,–,–,–,–,–
CC(=O)Nc1ccc(OCC(O)CN2C(C)CCCC2C)cc1 (stereo unspecified),–,–,–,–,–,32
O=C(CSc1nnc(-c2cccnc2)n1-c1ccc(SC(F)F)cc1)N1CCCc2ccccc21,–,–,–,–,–,24
SMILES,M1 ag parental,CHRM1 PAM,CHO-K1 Ca PAM,M1 antag,CHRM1 agonist,CHO-K1 Ca antag
N#C/C(=C/c1ccc(N2CCCCC2)o1)C(=O)Nc1ccc(Cl)cc1,79,–,–,68,102,36
N#C/C(N=Nc1ccccc1O)=N\Nc1ccccc1O,16,–,–,–,–,–
CC1Cc2ccccc2N1C(=O)CSc1nc2c(c(=O)n(C)c(=O)n2C)n1Cc1ccccc1 (stereo unspecified),–,–,–,41.0,–,–
CCCCOc1ccc(S(=O)(=O)N2CCN(c3ccc(N4CCN(CC)CC4)nn3)CC2)cc1,–,–,–,–,–,–
CC(NC(=O)c1ccc(Cl)cc1Cl)C(c1ccccc1)N1CCOCC1 (stereo unspecified),–,–,–,–,–,–
O=C1CC(=C(c2ccccc2)c2ccccc2)C(=O)N1CCN1CCN(c2cccc(Cl)c2)CC1,–,–,–,–,–,–
Cc1nc([N+](=O)[O-])c(SCC(N)=O)n1Cc1ccccc1,–,–,–,–,–,–
CC(=O)c1c(C)[nH]c(C(=O)OCCCCN2C(=O)c3ccccc3C2=O)c1C,–,–,–,40,–,33
C[C@@H](c1ccccc1)N1C[C@@H](COCc2ccccc2)Oc2cc(N3CC[C@@H](N(C)C)C3)ccc2S1(=O)=O,–,·,–,·,·,–
CCOC(=O)N1CCC(NCCNC(=O)c2ccc(Cl)cc2)CC1,–,–,–,–,22,–
O=C(c1ccccc1)c1ccc(OCC(O)CNCc2ccc(Cl)cc2)cc1 (stereo unspecified),18,–,–,–,–,–
CN(C)c1ccc(/C=N/N2CCN(Cc3ccccc3Cl)CC2)cc1,–,–,–,–,–,–
CCCCOc1ccccc1C(=O)NNC(=S)NC(=O)c1ccccc1[N+](=O)[O-],–,–,–,–,19.0,–
COc1ccc(NC(=O)COc2ccccc2Cc2ccccc2)cc1S(N)(=O)=O,18.1,–,–,37.4,–,48.1
Cc1ccc(NC(=O)COC(=O)c2ccc3ncsc3c2)c(C)c1,–,–,–,–,–,–
CC(C)c1c(C(=O)N/N=C/c2ccsc2)nnn1-c1nonc1N,22,–,–,–,28,–
COc1ccccc1NC(=O)C(C)N(C)CC(=O)Nc1cccc2ccccc12 (stereo unspecified),–,–,–,–,–,–
Cn1c(-c2ccc3c(c2)OCO3)cnc1NCc1ccccc1Cl,–,–,–,94.3,–,–
O=C(CSc1ccc(-c2ccccn2)nn1)NCc1ccccc1,–,–,–,37,–,–
Cc1ccc(-n2nc(C)c3c2OC(N)=C(C#N)C3c2ccc(C)o2)cc1 (stereo unspecified),–,–,–,–,–,–
COc1ccc(-c2noc(CNC(=O)c3ccoc3C)n2)cc1OC,–,–,–,–,–,–
CCS(=O)(=O)Nc1ccc(C2=NN(S(C)(=O)=O)C(c3cccs3)C2)cc1 (stereo unspecified),–,–,–,–,–,–
CC(=O)Oc1ccc2c(c1)O/C(=C\c1ccncc1)C2=O,18,–,–,–,–,–
O=C(c1ccc(S(=O)(=O)Nc2ccccc2F)cc1)N1CCN(c2ccccn2)CC1,–,–,–,51,–,–
Cc1c(NC(=O)CSc2nnc(-c3ccncc3)n2C)c(=O)n(-c2ccccc2)n1C,–,–,–,–,–,–
